Source: PubChem BioAssay (Broad Institute)
This excerpt belongs to a sample that is enriched for hits.
EZH2 inh – EZH2 (human) methyltransferase inhibition. PRC2 H3K27 methylation, DELFIA TRF, 1 h. inhibition, % at 12.5 µM. 57,000 compounds, 0.35% hits. AID 651548;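 active means mean inhibition of replicates at least 50% and every single replicate also reaching 50%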;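 further: dimethyl H3K27 on biotinylated H3 21-44 peptide detected by antibody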
Target sequence (Q15910 whole entry, looked up): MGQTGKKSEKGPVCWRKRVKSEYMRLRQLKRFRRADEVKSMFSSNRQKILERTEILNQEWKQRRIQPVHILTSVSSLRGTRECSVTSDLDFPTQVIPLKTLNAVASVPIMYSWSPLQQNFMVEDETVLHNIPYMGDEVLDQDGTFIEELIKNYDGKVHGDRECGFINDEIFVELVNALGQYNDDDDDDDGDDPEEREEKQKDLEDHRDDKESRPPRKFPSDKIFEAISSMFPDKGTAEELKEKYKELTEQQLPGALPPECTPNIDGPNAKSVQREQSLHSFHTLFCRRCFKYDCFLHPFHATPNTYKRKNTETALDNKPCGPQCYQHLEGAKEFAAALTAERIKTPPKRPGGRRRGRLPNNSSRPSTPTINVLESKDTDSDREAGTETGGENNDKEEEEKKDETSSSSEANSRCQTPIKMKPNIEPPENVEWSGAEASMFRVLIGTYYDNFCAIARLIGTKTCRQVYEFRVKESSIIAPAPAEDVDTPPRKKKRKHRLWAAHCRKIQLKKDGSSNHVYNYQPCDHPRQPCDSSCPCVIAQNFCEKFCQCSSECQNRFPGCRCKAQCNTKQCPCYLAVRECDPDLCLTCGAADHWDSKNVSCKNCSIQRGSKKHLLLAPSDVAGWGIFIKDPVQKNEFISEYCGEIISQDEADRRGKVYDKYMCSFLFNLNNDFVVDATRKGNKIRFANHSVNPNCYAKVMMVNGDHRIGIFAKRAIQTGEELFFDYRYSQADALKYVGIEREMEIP
Large screens that a line does not name were inactive.

CC(C)CC#Cc1ccc2c(c1)O[C@@H](CN(C)Cc1ccc(F)cc1)[C@H](C)CN([C@H](C)CO)S2(=O)=O	none
CC(C)(Sc1ccc(CCN(CCCCC2CCCCC2)C(=O)NC2CCCCC2)cc1)C(=O)O	EZH2 inh 86
O=C(CCCCCC(=O)Nc1ccccc1O)N/N=C/[C@H](O)[C@@H](O)[C@H](O)CO	none
Fc1ccccc1CSc1nnc(-c2cnccn2)n1Cc1ccco1	none
COC(=O)CCCCCCC(=O)N/N=C/c1ccc(OC)cc1OC	none
CC(C)(C)[S@](=O)N1Cc2cc(C(=O)NCCc3ccncc3)nc(-c3cccc(-c4cccc(C#N)c4)c3)c2[C@@H]1CCO	none
O=C(CCN1C(=O)c2ccccc2C1=O)Nc1ccc([N+](=O)[O-])cc1	none
COc1ccccc1N(CC(=O)N(C)C)S(=O)(=O)c1ccc(C)cc1	none
C[C@@H]1CN([C@@H](C)CO)S(=O)(=O)c2ccc(C3=CCCCC3)cc2O[C@@H]1CN(C)Cc1ccccc1	none
COc1cc(-c2nnc(SCC(N)=O)n2C)cc(OC)c1OC	none
CC1(C)CC(=O)c2c(O)cc(OCC(=O)c3cccc([N+](=O)[O-])c3)cc2O1	none
O=C(CCc1nc(-c2ccc(Cl)cc2)no1)N1CCOCC1	none
C[C@@H]1CN([C@H](C)CO)S(=O)(=O)c2ccc(-c3ccccc3)cc2O[C@H]1CN(C)Cc1cccc(F)c1	EZH2 inh 55
O=C1/C(=C/c2cn[nH]c2-c2ccc(F)cc2)CS/C1=C\c1cn[nH]c1-c1ccc(F)cc1	none
COc1cc(OC)cc(-c2nnc(SCC(=O)Nc3ccc(I)cc3)o2)c1	none
CCn1c(SCC(=O)Nc2ccc(Br)cc2)nnc1-c1ccccc1	none
CCCCOC(=O)c1ccc(N)cc1	none
C[C@@H]1CC[C@]2(C(=O)O[C@@H]3O[C@H](CO)[C@@H](O)[C@H](O)[C@H]3O)CC[C@]3(C)C(=CCC4[C@@]5(C)C[C@@H](O)[C@H](O)C(C)(C)C5CC[C@]43C)C2[C@]1(C)O (some centres undefined)	none
N#CCCn1cc(CO)c(-c2ccc(Cl)cc2)n1	none
COc1ccc(/C=N/NC(=O)CCCCCC(=O)Nc2ccccc2O)cc1	none
NC(=O)CSCC(=O)Nc1ccc(Br)cc1	none
O=C(O)CCCC[C@@H]1SC[C@@H]2NC(=O)N[C@@H]21	EZH2 inh 99
O=C(/C=C/c1ccc(O)c(O)c1)OCCc1ccccc1	none
NC(=O)COc1ccc(/C=N/NC(=O)c2ccccn2)cc1	none
CC(C(=O)Nc1ccccc1Cl)N(c1ccc(Cl)cc1)S(C)(=O)=O (centres undefined)	none
COC(=O)C1=COC(OC2OC(CO)C(O)C(O)C2O)C2C1C=CC2(O)CO (centres undefined)	EZH2 inh 99
Cc1ccccc1NC(=O)CSC1CC(=O)N(c2ccc(F)cc2)C1=O (centres undefined)	none
O=C(CSc1nc2ccccc2c(=O)n1-c1cccc(Cl)c1)Nc1cccc(Cl)c1	none
CCOc1ccccc1NC(=O)CN1C(=O)c2ccc([N+](=O)[O-])cc2C1=O	none
Cc1cccnc1NC(=S)Nc1ccc(S(N)(=O)=O)cc1	none
COc1ccc(-c2nc(SCC(=O)Nc3cccc(Br)c3)n[nH]2)cc1	none
CS(=O)(=O)N(CC(=O)Nc1ccc(Cl)c(Cl)c1)c1cc(Cl)cc(Cl)c1	none
COC(=O)c1sc(N2C(=O)C(=O)C(C(=O)c3ccc(OC)c(C)c3)C2c2ccco2)nc1C (centres undefined)	none
COC(=O)c1cc(OC)c(OC)cc1NC(=O)COc1ccc(Br)c(C)c1	none
COc1ccc(-c2nc(SCC(=O)Nc3ccc(Br)c(Cl)c3)n[nH]2)cc1	EZH2 inh 57
C[C@H](CO)N1C[C@H](C)[C@H](CN(C)Cc2ccccc2)Oc2cc(C#CC3CC3)ccc2S1(=O)=O	none
COC(=O)c1ccc(C)c(NC(=O)CN(c2ccc(Cl)c(Cl)c2)S(C)(=O)=O)c1	none
CC(C)=CCN(CC#Cc1ccccc1)[C@H](CO)c1ccccc1	EZH2 inh 66
Cc1cc(Cl)ccc1OC(C)C(=O)Nc1ccc(C(=O)Nc2ccccc2C(=O)O)cc1 (centres undefined)	EZH2 inh 60
COc1cc(/C=C/c2cc(O)cc(O[C@@H]3O[C@H](CO)[C@@H](O)[C@H](O)[C@H]3O)c2)ccc1O[C@@H]1O[C@H](CO)[C@@H](O)[C@H](O)[C@H]1O	none
CCCCCCN(CCCCCC)C(=O)Cc1c(-c2ccc(F)cc2)[nH]c2ccccc12	none
C[C@H](CO)N1C[C@H](C)[C@H](CN(C)C(=O)CC2CC2)Oc2cc(C3=CCCC3)ccc2S1(=O)=O	EZH2 inh 55
O=C(CCCCC(=O)N/N=C/c1cc2c(cc1Br)OCO2)NO	none
COc1ccc(N(Cc2cc3cc(C)ccc3[nH]c2=O)C(=O)c2ccccc2)cc1	none
O=C(CCc1ccc(O)cc1)c1c(O)c([C@@H]2O[C@H](CO)[C@@H](O)[C@H](O)[C@H]2O)c(O)c([C@@H]2O[C@H](CO)[C@@H](O)[C@H](O)[C@H]2O)c1O	none
COc1ccc(CCNS(=O)(=O)c2cc(C)ccc2OC)cc1	none
Cc1cc(=O)c2c(O)c3c(O)cc(O)c4c5c(O)cc(O)c6c(O)c7c(=O)cc(C)c8c1c2c(c34)c(c65)c78	EZH2 inh 64
CS(=O)(=O)N(CC(=O)Nc1ccc(Cl)c(Cl)c1)c1ccc(Br)cc1	EZH2 inh 55
Cc1cc2nc(-c3ccc(Cl)c(NC(=O)COc4ccccc4)c3)oc2cc1C	none
COC(=O)CCCCCCC(=O)N/N=C/c1ccc(Oc2ccccc2)cc1	none
CO[C@H]1O[C@H](CO)[C@@H](OC(=O)Nc2ccccc2)[C@H](OC(=O)Nc2ccccc2)[C@@H]1OC(=O)Nc1ccccc1	none
Cc1ccccc1-c1nc(SCC(=O)Nc2ccc(F)c(Cl)c2)n[nH]1	none
COc1ccc(/C=N/NC(=O)c2ccc(C(=O)NO)cc2)c(OC)c1	none
CCOc1ccc2nc(NCc3cc(OC)c(OC)cc3OC)sc2c1	none
CCN(CC)C(=O)c1ccc(Nc2nnc(-c3ccc(C)c(S(N)(=O)=O)c3)c3ccccc23)cc1	none
COc1cc([C@H]2OC[C@H]3[C@@H]2CO[C@H]3c2ccc(OC)c(OC)c2)ccc1O	none
CCOc1ccc(NC(=S)Nc2sc3c(c2C(=O)OC)CCC3)c([N+](=O)[O-])c1	none
CC(C(=O)Nc1cccc(C(F)(F)F)c1)N(c1ccc(Cl)cc1)S(C)(=O)=O (centres undefined)	none
COc1ccc(-c2nnc(SCC(=O)Nc3cccc(C(C)=O)c3)n2-c2ccccc2)cc1	none
O=C(O)CCCCCCC(=O)N/N=C/c1cc(Br)cs1	none
